PI5P4Ka inh – PI5P4K alpha (human) kinase inhibition. hit rate 1.2% among 330,000. max response, %. P48426. AID 652105. PI5P4Kalpha enzyme, ADP-Glo luminescence, 60 min; hits give low values; active = max response of -50% or lower; inconclusive = between -30% and -50%; inactive = -30% or higher; also: value at the top dose of about 77 µM; % is scaled to controls: 0 for no effect and ±100 for the full control effect
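Human PI5P4Kalpha with substrate in 0.038 M HEPES pH 7.4, 0.28 mM EGTA, 0.1% CHAPS, 5% DMSO; reaction started with 5 microM ATP (final), 60 min at room temperature. ADP formed read by ADP-Glo luminescence.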
POLI inh – blocks human DNA polymerase iota activity; Potency, µM (highest dose often 115 µM), inactives show at the highest dose activity, negative = inhibition, hits mostly inhibitors; hit rate 1% among 390,000; Pol iota fluorescent replication assay, 10 min; AID 588590; Q9UNA4; also: potency is read from the fitted curve at half-maximal effect
Target sequence (Q9UNA4 whole entry, looked up): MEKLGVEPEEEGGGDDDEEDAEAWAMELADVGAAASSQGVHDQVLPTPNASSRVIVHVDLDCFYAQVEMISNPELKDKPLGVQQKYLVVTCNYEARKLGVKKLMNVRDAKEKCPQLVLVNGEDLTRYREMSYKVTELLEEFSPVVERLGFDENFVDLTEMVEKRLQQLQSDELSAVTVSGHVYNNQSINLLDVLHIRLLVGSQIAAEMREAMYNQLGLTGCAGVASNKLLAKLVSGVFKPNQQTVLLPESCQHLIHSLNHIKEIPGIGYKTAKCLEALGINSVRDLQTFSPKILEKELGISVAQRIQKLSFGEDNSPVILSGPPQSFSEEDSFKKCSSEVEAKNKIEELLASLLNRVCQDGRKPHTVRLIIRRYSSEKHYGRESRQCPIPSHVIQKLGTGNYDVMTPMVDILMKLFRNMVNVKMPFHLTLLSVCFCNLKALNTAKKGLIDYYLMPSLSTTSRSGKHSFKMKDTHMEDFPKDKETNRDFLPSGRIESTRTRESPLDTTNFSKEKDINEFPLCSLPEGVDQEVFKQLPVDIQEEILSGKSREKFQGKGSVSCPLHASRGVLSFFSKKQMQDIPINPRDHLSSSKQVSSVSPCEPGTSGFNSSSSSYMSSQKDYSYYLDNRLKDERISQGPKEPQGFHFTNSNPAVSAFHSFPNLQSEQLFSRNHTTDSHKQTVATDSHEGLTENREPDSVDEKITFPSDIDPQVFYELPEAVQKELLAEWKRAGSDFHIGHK
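Fluorescent replication assay read twice, at 0 min and 10 min after adding 50 nM (final) substrate. Enzyme (10 nM) and compounds were first incubated 15 min at room temperature; enzyme-free buffer wells were negative controls.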
POLK inh – DNA polymerase kappa (human) inhibition | AID 588579 | hit rate 0.53% among 400,000 | Potency, µM (highest dose often 107 µM), for the others: at the highest dose activity, negative = inhibition, hits mostly inhibitors | purified Pol kappa, fluorescent DNA synthesis assay, 10 min; also: potency is read from the fitted curve at half-maximal effect; % is scaled to controls: 0 for no effect and ±100 for the full control effect
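10 nM Pol kappa preincubated 15 min at room temperature with compounds, then reaction started with substrate at 50 nM final. Fluorescence read kinetically at 0 and 10 min; buffer-only wells served as negative control.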
Pol eta inh – inhibitors of human DNA polymerase eta | recombinant Pol eta, fluorescent DNA replication assay | AID 588591 | Potency, µM (doses to about 114 µM), inactives show at the top dose activity change, negative = inhibition, usual class: inhibitors | hit rate 1.2% among 390,000 | Q9Y253; also: potency is read from the fitted curve at half-maximal effect; % is scaled to controls: 0 for no effect and ±100 for the full control effect
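Pol eta at 10 nM preincubated with compounds 15 min at room temperature; reaction started with fluorescent substrate (50 nM final) and read kinetically at 0 and 10 min.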
Pol beta inh – blocks human DNA polymerase beta activity. hit rate 1.3% among 340,000. Potency, µM (doses to about 114 µM), for the others: at the highest dose activity change, negative = inhibition, hits mostly inhibitors. Pol beta primer extension/strand displacement, fluorescence kinetic. P06746; also: potency is read from the fitted curve at half-maximal effect; % is scaled to controls: 0 for no effect and ±100 for the full control effect
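Preincubation: enzyme (10 nM) with compound, 15 min, RT. Reaction: substrate added to 50 nM final. Reads: 0 and 10 min. Analysis: normalized, Hill fit.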
WRN inhibitor – WRN helicase (human) inhibition; Q14191; WRN helicase unwinding, fluorescent forked duplex, kinetic; Potency, µM (highest dose often 114 µM), for inactives: at the highest dose activity change, negative = inhibition, usual class: inhibitors; hit rate 0.46% among 360,000; also: potency is read from the fitted curve at half-maximal effect; % is scaled to controls: 0 for no effect and ±100 for the full control effect; nearly all actives have a fitted effect of over 55% in size
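WRN at 20 nM final was preincubated with compound for 15 min at room temperature; reaction started with 100 nM forked duplex oligonucleotide carrying fluorophore and quencher plus 2 mM ATP (final). Unwinding followed kinetically by red fluorescence (ex 525/em 598 nm).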
Starred values were filed as active, the others as inactive; u = inconclusive; x = not tested or not shown; ! = not active in a repeat; [ ] = another dose, or the depositor's remark. An excerpt weighted towards active compounds, which were near 2.8% of everything screened. Unless noted, calls follow the shape of the dose curve; as a rule, active = well fitted curve in the direction sought with a large enough effect; inconclusive = small, poorly fitted or top-dose-only effect, or another doubt; inactive = no such curve, though single readings can be large; an effect the other way counts as inactive or inconclusive.

SMILES | PI5P4Ka inh | POLI inh | POLK inh | Pol eta inh | Pol beta inh | WRN inhibitor
CCOc1ccc(NC(=O)c2cc3c(=O)n4cccc(C)c4nc3s2)cc1 | x | 1% | -3% | -4% | 2% | x
O=c1cc(-c2ccccc2Cl)oc2cc(O)cc(O)c12 | 0 | 5% | -5% | -10% | u | -7%
Cc1ccc2c(c1)c(C)cc(=O)n2CCC(=O)O | x | 3% | -6%[60.1 µM] | -3% | 13µM* | -12%
C(=Nc1ccc2ccccc2n1)c1ccccn1 | x | -2% | 2% | x | x | x
N#C/C(=C\c1ccc2c(c1)OCO2)C(N)=S | -6 | u | 0% | -1% | 34% | -12%
COC(=O)C1=C(O)/C(=C\c2ccc(CNC(=O)C(=O)Nc3ccc(C)c(C)c3)o2)N=C1C | u | u | -26% | 22µM* | u | -13%[11.6 µM]
COc1ccc(-c2cc(=O)[nH][nH]2)cc1OC | x | 1.3µM* | -3% | -17% | 37% | 4%[57.1 µM]
CCc1nnc(N/N=C/c2c(F)cccc2Cl)n1N | 0 | 10µM* | -1% | -12% | -28% | 4%[11.6 µM]
CCCCN1C(=O)C(O)(CC(=O)c2ccc(CC)cc2)c2cc(Br)ccc21 (centres undefined) | x | 12% | -22% | -7% | -17% | x
Cn1ccc2c(N3CCCCC3)cc3c(c21)C1CCC3C1 (centres undefined) | 8 | x | x | x | x | -8%
O=C(CCc1ccccc1)N1CCN(c2ccc(F)cc2)CC1 | 1 | 13% | 2% | -21% | -1% | 1%[57.1 µM]
CCn1c(SCC(=O)N/N=C/C=C/c2ccco2)nc2ccccc21 | u | 20µM* | -49% | 50µM* | 22µM* | u
Fc1ccc(-c2nnc(CN3CCN(c4ccccn4)CC3)o2)cc1 | x | 14% | -19% | -2% | 6% | x
Fc1ccc(N=C2NN=C(c3cc(F)ccc3F)CS2)cc1 | -13 | 145% | -10% | -15% | 14% | -6%
Brc1ccc(/C=C2\C=Cc3ccccc32)cc1 | x | 25% | -17% | x | x | x
CCn1cc(C(=O)NN)c(=O)c2cc(F)c(N3CCOCC3)cc21 | -5 | u | -16% | u | 45% | 89µM*
N#C/C(=C\c1ccc(OCc2ccc(C(=O)O)cc2)cc1)C(=O)N1CCOCC1 | -23 | u | -28% | 28µM* | 13% | -25%
CCN(c1cc(C)cc(C)c1)S(=O)(=O)c1nnc(NC(=O)c2cccs2)s1 | x | 25% | -16% | 89µM* | -28% | x
O=C(CSc1nnnn1-c1ccccc1)NC(=O)NCc1ccco1 | -60* | 20µM* | u | 8.9µM* | 40µM* | -20%[11.6 µM]
O=C(CSC(=S)N1CCCC1)c1cc(Br)cc(Br)c1O | -25 | u | u | u | 50µM* | 56µM*
Nc1ccc(-c2nc3ccc(-c4nc5ccc(N)cc5[nH]4)cc3[nH]2)cc1 | x | 4µM* | 2.7µM* | 6.3µM* | 1.4µM* | x
CCCCCCCCCCCCCCCC[N+](C)(C)CC | -63* | 19% | -7% | 89µM* | x | -11%
O=C(O)c1ccc(CNC(=O)C2CCN(S(=O)(=O)c3ccc4c(c3)OCCO4)CC2)cc1 | 6 | x | x | -4% | x | 5%
Cc1ccccc1N1CCN(C2CCCN(C(=O)CCN3CCCCO3)C2)CC1 (centres undefined) | -1 | 24% | -12% | -10% | 31% | -13%
Cc1cc(C)c2c(=N)c3ccccc3n(CCCCCCCCn3c4ccccc4c(=N)c4c(C)cc(C)nc43)c2n1 | -67* | u | -35% | u | x | 50µM*
SMILES | PI5P4Ka inh | POLI inh | POLK inh | Pol eta inh | Pol beta inh | WRN inhibitor
Cc1nn(-c2ccccc2)c2nc(N)c(C#N)c(-c3ccc(O)c(O)c3)c12 | u | u | -3% | 50µM* | u | -10%[11.6 µM]
O=C(Cn1ncc2c3ccccc3n(Cc3cccc(Cl)c3)c2c1=O)Nc1ccc(F)cc1F | x | u | u | u | 22µM* | x
CCNC(=O)CSc1ncnc2sccc12 | u | u | -17% | 22µM* | u | -32%
CC(=O)Nc1ccc(Sc2ccccc2C(=O)O)cn1 | -56* | u | -6% | -2% | -22% | -2%
COCCNC(=O)C1Cc2c(-c3cccc(NC(C)=O)c3)ccnc2O1 (centres undefined) | u | x | x | x | x | -7%
Cc1cc(C)c2nc3c(c(C(=O)O)c2c1)CCC3 | 0 | u | -20% | 14µM* | 18µM* | -19%[57.1 µM]
O=c1[nH]c(S)c(/C=C2\C=Nc3ccccc32)s1 | u | 72% | -9% | 40µM* | 31% | -23%[57.1 µM]
COc1cc2ncc3c(-c4ccc(C)cc4)nn(-c4ccc(F)cc4F)c3c2cc1OC | x | 0% | -3%[60.1 µM] | -17% | 19% | x
COc1cc(/C=C2/C(=N)N3OC(C)=CC3=NC2=O)ccc1OC(=O)c1ccco1 | -12 | 25% | -19% | 3% | -12% | -8%[57.1 µM]
CCc1ccc(NC(=O)c2sc3nc(C)c(C(=O)Nc4ccc(C)cc4C)c(-c4ccco4)c3c2N)cc1 | x | -4% | -24% | -1% | -20% | x
Cc1cc(C)cc(Nc2cc(=O)n(C3CCCCC3)c(=O)[nH]2)c1 | -3 | -3% | -13% | u | 45µM* | -17%
COc1cc(NC(=O)CC2C(=O)OCCN2Cc2ccccc2)cc(OC)c1 (centres undefined) | x | -4% | -9% | 1% | 2% | x
CCOC(=O)C(=CNc1ccc(Cl)cn1)C(=O)OCC | -6 | -7%[58.9 µM] | -10% | -13% | -4% | 1%
CC(=C/c1ccco1)/C=N/NC(=O)c1ccncc1 | 2 | 26% | -15% | -23% | 2% | -4%
CCOC(=O)C1=C(C)NC(=O)NC1c1ccc(C)o1 (centres undefined) | -2 | 56µM* | u | u | 4% | -20%[57.1 µM]
COc1cc(/C=C2\SC(N)=NC2=O)ccc1OCC(=O)Nc1ccc(C)cc1 | -7 | 79µM* | -42% | u | 3.5µM* | -9%[11.6 µM]
N#C/C(=C\c1ccc(N2CCOCC2)o1)c1nc2ccccc2[nH]1 | -20 | -13% | u | u | u | 50µM*
NS(=O)(=O)Nc1c(Br)cc(Br)c2cccnc12 | x | 25µM* | -4% | x | x | x
CCn1c(SCC(=O)Nc2cc(C)on2)nnc1-c1ccc(OC)cc1 | 0 | 63% | -13% | -2% | -11% | -4%
Nc1nc(Cl)nc2c1ncn2[C@@H]1O[C@H](COP(=O)(O)OP(=O)(O)OP(=O)(O)O)[C@@H](O)[C@H]1O | x | x | 1%[60.1 µM] | x | x | x
C#CCOCCOCCOCCNc1nc(N2CCN(C(=O)CCCCCCCCCCNC(=O)[C@H]([C@@H](C)CC)n3cc(CCCCCN)nn3)CC2)nc(N2CCN(C(=O)CCCCCCCCCCNC(=O)[C@@H]([C@H](C)O)n3cc(C)nn3)CC2)n1 | u | u | u | u | x | 56µM*

Screening results (PubChem BioAssay)
